Sampled rows, rich in hits. Any-hit rate of the full collection: about 19%.
TDP1 cell noCPT – qHTS for Inhibitors of human tyrosyl-DNA phosphodiesterase 1 (TDP1): qHTS in cells in absence of CPT; actives 15% (n = 420,000); Potency, µM (titrated, usually from 46.2 µM), without a hit: top-dose activity change, negative = growth inhibition, hits mostly inhibitors; DT40 Tdp1-/- hTDP1 cells, no CPT, ATP luminescence, 48 h; further: potency means the concentration at half of the fitted maximal effect; nearly all actives have a fitted effect of over 55% in size
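Readout: luminescence from CellTiter-Glo after 30 min in the dark at RT. Cells: DT40 Tdp1-/- with stable hTDP1, 400/well. Exposure: compounds alone, ≥48 hr, 37 °C.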
HT1080 IDH1KD tx – qHTS for induction of synthetic lethality in tumor cells producing 2HG: qHTS for the HT-1080-IDH1KD cell line; HT-1080 IDH1 knockdown viability, ATP luminescence, 48 h; actives 2% (n = 360,000); Potency, µM (highest dose often 46.1 µM), for the others: top-dose activity, negative = toxicity, actives largely listed as cytotoxic;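 further: potency means the concentration at half of the fitted maximal effect; 0% = DMSO wells and -100% = cell-free medium wells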
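In this qHTS, HT-1080 cells depleted of IDH1 are exposed for 48 h at 37 °C to compound titrations. Toxicity is scored from CellTiter-Glo luminescence, with DMSO as full viability and medium alone as none.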
IL-1B inflam inh – qHTS for Inhibitors of Inflammasome Signaling: IL-1-beta AlphaLISA Primary Screen; THP-1 LPS/ATP IL-1B secretion, AlphaLISA, 16 h; hits give low values; activity change, % at 57.5 µM; actives 4.7% (n = 360,000); in the data active means activity change below about -50%; inconclusive means mostly about -30% to -49%
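Secreted IL-1B measured by AlphaLISA bead assay after 16 h compound exposure of THP-1 cells; compounds (final up to 57.5 uM) added 1 h before LPS (250 ng/mL) and ATP (1.25 mM) stimulation; lower signal means less secretion.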
ELG1 repair inh – qHTS screen for small molecules that inhibit ELG1-dependent DNA repair in human embryonic kidney (HEK293T) cells expressing luciferase-tagged ELG1. HEK293T ELG1-luciferase reporter, luminescence, 16 h; DNA damage induced by 5-fluorouridine. Potency, µM (titrated, usually from 46.1 µM), for the others: at the highest dose activity change, negative = inhibition, usual class: inhibitors. actives 2.3% (n = 330,000). AID 504467, 2011; further: potency means the concentration at half of the fitted maximal effect; nearly all actives have a fitted effect of over 55% in size
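Cells (2,000 per well) received 5-fluorouridine plus test compound or DMSO and were incubated 16 hr at 37 °C, 5% CO2. Luciferase activity was read by luminescence 30 min after ONE-Glo addition; signal suppression marked inhibition of damage-induced ELG1 function.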
TDP1 cell CPT – qHTS for Inhibitors of human tyrosyl-DNA phosphodiesterase 1 (TDP1): qHTS in cells in presence of CPT; chicken DT40 Tdp1-/-;hTDP1 cells + 20 nM CPT, ATP luminescence, 48 h; Potency, µM (series often up to 46.2 µM), without a hit: at the top dose activity change, negative = growth inhibition, actives largely listed as inhibitors; actives 12% (n = 420,000); AID 686979, 2013; further: potency means the concentration at half of the fitted maximal effect; nearly all actives have a fitted effect of over 55% in size
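Chicken DT40 Tdp1-/- cells complemented with human TDP1, 400 cells/well, exposed to compounds plus 20 nM camptothecin for at least 48 h at 37 C; viability read as ATP content by CellTiter-Glo luminescence.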
HT1080NT lethal – qHTS for induction of synthetic lethality in tumor cells producing 2HG: qHTS for the HT-1080-NT fibrosarcoma cell line | HT-1080-NT fibrosarcoma viability, CellTiter-Glo ATP luminescence, 48 h | Potency, µM (titrated, usually from 46.1 µM), without a hit: at the top dose activity, negative = less viability, usual class: cytotoxic | actives 1.6% (n = 360,000);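 further: NT is the 2HG producing partner of a matched IDH1 knockdown line; potency means the concentration at half of the fitted maximal effect; 0% = DMSO-treated cells and -100% = media-only wells without cells; nearly all actives have a fitted effect of over 55% in size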
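Compounds were tested in concentration-response format on HT-1080-NT cells for 48 hours at 37 degrees C. Cell viability came from CellTiter-Glo luminescence; curves were classified by r2, response magnitude and activity.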
* = called active by the depositor; i = inactive; u = inconclusive; x = not tested or not shown; [ ] = dose if it differs, or a comment. Unless noted, the call rests on the fitted dose curve; in most records, active means well fitted curve in the direction sought with a large enough effect; inconclusive means small, poorly fitted or top-dose-only effect, or another doubt; inactive means no such curve, though single readings can be large; an effect the other way counts as inactive or inconclusive. Unless noted, on the % scale 0 is the no-effect control and ±100 the full control effect.

SMILES	TDP1 cell noCPT	HT1080 IDH1KD tx	IL-1B inflam inh	ELG1 repair inh	TDP1 cell CPT	HT1080NT lethal
Cc1cccc(Cn2c(=O)n(-c3ccc(CC(=O)NCc4ccco4)cc3)c(=O)c3sccc32)c1	14.6µM*	u	-12.9	u	25.9µM*	u
CC1(C)CCCN(C(=O)c2ccc3c(c2NCCO)C(=O)c2ccccc2C3=O)C1	u	-8.6%	-64.7*	u	u	-9.7%
CCC1CCCCN1C(=O)CCCc1ccccc1 (stereo not drawn)	-23.0%	5.2%	u	u	u	-0.7%
Nc1nc2c(nnn2Cc2ccc(Cl)c(Cl)c2)c(=O)[nH]1	-23.5%	-25.9%	4.7	x	2.5%	u
COc1ccc(N2C(=O)c3ccccc3NC2c2ccc(OC)c(COc3ccccn3)c2)cc1 (stereo not drawn)	u	5.0%	-12.0	u	u	-0.8%
Cn1c(=O)c2c(nc(NCc3ccc4c(c3)OCO4)n2Cc2ccccc2)n(C)c1=O	u	u	-28.8	16.4µM*	u	u
O[C@H]1C[C@H](c2ccccc2)N(CC2CCCCC2)C[C@@H]1n1cc(C2CC2)nn1	7.31µM*	u	-25.2	x	10.3µM*	u
NS(=O)(=O)c1cccc(NC(=O)CCSc2ccccc2Cl)c1	3.4%	12.1%	0.0	u	-11.0%	2.6%
Fc1ccc2c(c1)C(c1ccc(N3CCOCC3)cc1)=NNC(c1cccs1)=N2	23.1µM*	-28.9%	-50.8*	u	u	-20.9%
COc1ccc(S(=O)(=O)NC(C)c2ccc3c(c2)OCCO3)cc1 (stereo not drawn)	-10.2%	8.9%	2.0	x	-18.5%	4.6%
COc1ccc(S(=O)(=O)c2c(Nc3c(C)cccc3C)sc(C(=O)c3ccc4c(c3)OCO4)c2N)cc1	2.91µM*	x	x	x	5.17µM*	x
O=C(CSc1ccccc1)Nc1ccc2c(c1)OCO2	-1.9%	-5.0%	-13.0	u	18.6%	-9.0%
COc1ccc(OC)c(NC(=O)CN2CCC(NC(=O)c3ccccc3C)CC2)c1	-27.1%	2.3%	3.2	u	u	-1.9%
COc1ccc(S(=O)(=O)N2CCCCCC2)cc1C(=O)N(C)CC(=O)Nc1c(Cl)cccc1Cl	u	-1.4%	-9.3	-8.0%	u	2.4%
COc1ccccc1CN(C(=O)Cc1cccs1)C(C(=O)NC1CCCC1)c1ccncc1 (stereo not drawn)	u	x	-23.9	-24.4%	u	x
Cc1cccc(OCCCOc2cccc3cccnc23)c1C	18.4µM*	u	-7.4	3.3%	u	u
COc1ccc2[nH]c(=O)c(CNc3cccc(C)c3)cc2c1	11.6µM*	-13.2%	15.4	-3.6%	13µM*	0.7%
Cc1cc(C)nc(Sc2nc(C)nc3c2oc2ccccc23)n1	23.1µM*	u	u	u	u	u
Cc1ccc(NC(NC(=O)Cc2ccccc2)C(Cl)(Cl)Cl)cc1 (stereo not drawn)	u	8.7%	0.0	-5.6%	u	3.6%
Cc1ccc(/C=C2\SC(=S)N(CCCC(=O)N3CCOCC3)C2=O)cc1	u	2.6%	-66.4*	13µM*	u	-0.6%
N#Cc1ccccc1NC(=O)CC1c2ccccc2Oc2ccccc21	1.84µM*	-1.7%	16.4	-0.4%	2.06µM*	-0.5%
COc1cc(-c2noc(C)c2C(=O)NCc2ccc3c(c2)OCO3)cc(OC)c1OC	u	10.8%	33.4	-17.2%	u	0.0%
CCn1cc(S(=O)(=O)c2cccc(Cl)c2)c(=O)c2cc(F)c(N3CCN(c4ccccc4)CC3)cc21	-17.9%	x	x	x	-5.3%	x
COc1ccc(CN2CCN(C(=O)CCC(=O)Nc3nnc(CC(C)C)s3)CC2)cc1F	4.61µM*	0.0%	8.9	5.8µM*	3.26µM*	-4.9%
COc1cc(CN2CCCC(n3cc(C(=O)N4CCCCC4)nn3)C2)cc(OC)c1 (stereo not drawn)	23.1µM*	x	x	x	u	x
SMILES	TDP1 cell noCPT	HT1080 IDH1KD tx	IL-1B inflam inh	ELG1 repair inh	TDP1 cell CPT	HT1080NT lethal
COc1ccc2nc(NC(=O)CCn3cccc3)sc2c1	6.4%	u	-5.5	26.3%	-22.8%	-23.4%
Cc1ccn2cc(-c3ccc(NS(=O)(=O)c4ccccc4)cc3)nc2c1	29.1µM*	-19.4%	1.5	6.4%	u	-8.0%
CCc1ccccc1NC(=O)C1CCCN(c2nnc(-n3c(C)ccc3C)s2)C1 (stereo not drawn)	20.6µM*	x	x	x	20.6µM*	x
COc1cc(C2C(=O)N(C3CCCCC3)CC(=O)N2CCC2=CCCCC2)ccc1OC(C)C (stereo not drawn)	-12.4%	x	x	x	-15.2%	x
COc1ccc(S(=O)(=O)N2CCCCCC2)cc1C(=O)N(C)CC(=O)Nc1ccccc1Br	9.2µM*	-0.6%	-22.8	-18.0%	u	-1.9%
O=C(O)c1cc(-c2ccc3c(c2)OCO3)nc2ccc(Cl)cc12	-1.9%	-21.8%	i	u	-3.2%	-17.4%
CC1S/C(=N/N=C/c2ccco2)N(Cc2ccccc2)C1=O (stereo not drawn)	9.2µM*	-19.2%	-7.4	u	u	4.6%
CCCCOCCCNC(=O)C[C@@H]1C[C@@]2(C(=O)OC)CC(C)(C)CC=C2N(Cc2cccc3ccccc23)C1=O	u	20.6µM*	-5.1	x	u	u
Cc1nn(C)c2c1c(C(F)(F)F)cc(=O)n2CC(=O)NCc1ccc(OC(C)C)cc1	u	x	x	x	-26.1%	x
O=[N+]([O-])c1ccccc1-c1ccc(C(=S)N2CCCC2)o1	u	-9.8%	1.3	u	25.9µM*	0.7%
Cc1ccc(CCNC(=O)c2cc3cc4cc(C)ccc4nc3s2)cc1	-7.4%	x	x	x	-7.6%	x
COc1cc(CNC(C)(C)CO)ccc1OCC(=O)NC(C)(C)C	4.4%	3.3%	0.0	-9.4%	9.0%	9.5%
COc1cccc(N=C2SC(CC(=O)Nc3ccccc3)C(=O)N2Cc2ccccn2)c1 (stereo not drawn)	u	-14.6%	-62.7*	-20.5%	u	-18.9%
COc1cc(C#Cc2ccc3cc(CCO)oc(=O)c3c2)cc(OC)c1	18.4µM*	-13.3%	-0.9	u	u	-8.5%
Cc1ccc2c(c1)C(c1ccccc1)N(C(=O)c1cccc([N+](=O)[O-])c1)CC(=O)N2 (stereo not drawn)	u	-21.0%	28.3	13µM*	u	-3.1%
NC(=O)c1cccc(-c2ccnc3c2CC(C(=O)NCCC(F)(F)F)O3)c1 (stereo not drawn)	-20.2%	24.5%	16.2	x	u	u
Nc1nnc2cc(Br)ccc2n1	u	0.4%	-29.2	x	u	-4.4%

Bioassay records deposited in PubChem by National Center for Advancing Translational Sciences (NCATS).
